Assay results published in PubChem BioAssay (Tox21).
A number with no mark means an inactive call. Inconclusive results are not listed. Where a call stands in place of a potency, no number is given. Calls of active or inactive are those of the source. Unless noted, calls come from the whole dose curve; as a rule, active = well fitted curve in the direction sought with a large enough effect in the repeat runs; inconclusive = weak or mixed curves; inactive = no such curve, though single readings can be large; an effect the other way counts as inactive or inconclusive.

Experiments:
[1] = molecular target: Luciferin 4-monooxygenase (Photinus pyralis) (UniProt P08659); assay: qHTS assay to identify small molecule inhibitors of firefly luciferase (AID 1224835); note: nearly all actives have a fitted effect of over 25% in size; note: potency is the fitted concentration of half-maximal effect
Sequence of Luciferin 4-monooxygenase (Photinus pyralis) (P08659 whole entry, looked up): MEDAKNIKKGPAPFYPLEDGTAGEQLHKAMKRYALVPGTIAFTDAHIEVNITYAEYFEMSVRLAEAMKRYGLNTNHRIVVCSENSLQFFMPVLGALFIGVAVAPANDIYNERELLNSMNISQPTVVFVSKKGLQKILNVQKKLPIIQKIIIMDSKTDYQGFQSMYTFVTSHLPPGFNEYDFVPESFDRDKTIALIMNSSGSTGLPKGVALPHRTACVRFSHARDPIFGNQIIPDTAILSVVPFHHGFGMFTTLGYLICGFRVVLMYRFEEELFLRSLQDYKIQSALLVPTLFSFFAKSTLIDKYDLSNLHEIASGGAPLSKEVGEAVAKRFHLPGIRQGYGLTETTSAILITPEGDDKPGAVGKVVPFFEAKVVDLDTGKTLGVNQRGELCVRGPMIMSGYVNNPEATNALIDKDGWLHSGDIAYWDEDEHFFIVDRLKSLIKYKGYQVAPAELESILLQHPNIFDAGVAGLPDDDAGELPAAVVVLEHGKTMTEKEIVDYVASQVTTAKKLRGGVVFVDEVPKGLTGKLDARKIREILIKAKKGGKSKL
Summary of the method: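 Biochemical qHTS: compounds run as interplate titrations against purified firefly enzyme, with D-luciferin and ATP each at its KM concentration. Light output recorded by CCD imaging.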

[2] = qHTS assay to identify small molecule agonists of the constitutive androstane receptor (CAR) signaling pathway - cell viability counter screen (AID 1224836); note: nearly all actives have a fitted effect of over 45% in size
Summary of the method: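 Double-stable HepG2 hepatoma cells (hCAR plus CYP2B6-2.2kb) are treated for 23 h at 37 C with test compounds in 15-point concentration series. PK11195 at 0.75 uM final is co-added. Cell viability is quantified by CellTiter-Fluor.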

[3] = qHTS assay to identify small molecule antagonists of the constitutive androstane receptor (CAR) signaling pathway - cell viability counter screen (AID 1224837); note: nearly all actives have a fitted effect of over 45% in size
Summary of the method: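 Cytotoxicity counter-screen: CellTiter-Fluor fluorescence after 23 h compound exposure (15-point qHTS) in double-stable HepG2-CYP2B6-hCAR cells, with 50 nM CITCO added.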

[4] = molecular target: Nuclear receptor subfamily 1 group I member 3 (Homo sapiens) (UniProt Q14994); assay: qHTS assay to identify small molecule antagonists of the constitutive androstane receptor (CAR) signaling pathway (AID 1224838);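 note: HepG2 cells stably expressing hCAR with CYP2B6 luciferase reporter stimulated by CITCO; nearly all actives have a fitted effect of over 40% in size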
Sequence of Nuclear receptor subfamily 1 group I member 3 (Homo sapiens) (Q14994 whole entry, looked up): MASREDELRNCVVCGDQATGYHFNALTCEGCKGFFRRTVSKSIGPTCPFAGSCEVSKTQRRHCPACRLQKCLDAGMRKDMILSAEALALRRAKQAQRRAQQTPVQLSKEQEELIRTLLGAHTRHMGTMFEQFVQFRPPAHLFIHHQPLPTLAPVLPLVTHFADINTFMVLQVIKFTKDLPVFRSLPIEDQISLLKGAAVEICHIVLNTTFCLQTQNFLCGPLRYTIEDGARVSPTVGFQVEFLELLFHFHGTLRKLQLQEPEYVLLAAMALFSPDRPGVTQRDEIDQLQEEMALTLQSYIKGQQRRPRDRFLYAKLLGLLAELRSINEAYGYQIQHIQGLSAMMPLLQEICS
Summary of the method: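 Antagonism measured as luciferase signal (ONE-Glo, 30 min, room temperature) in CAR-stimulated cells: HepG2-CYP2B6-hCAR double-stable line exposed 24 hr at 37 C to compound in a 15-point series plus 50 nM CITCO.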

[5] = molecular target: Nuclear receptor subfamily 1 group I member 3 (Homo sapiens) (UniProt Q14994); assay: qHTS assay to identify small molecule agonists of the constitutive androstane receptor (CAR) signaling pathway (AID 1224839); note: nearly all actives have a fitted effect of over 15% in size; note: potency is the fitted concentration of half-maximal effect;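 for activation: HepG2 cells stably carrying human CAR and a CYP2B6 luciferase reporter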
Summary of the method: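 Readout: firefly luciferase luminescence via ONE-Glo. System: HepG2 double-stable for hCAR and CYP2B6-2.2kb. Conditions: 15-point compound titration, PK11195 at 0.75 uM final, 24 h incubation.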

[6] = qHTS assay to identify small molecule antagonists of the estrogen related receptor signaling pathway with the pleiotropic PPARgamma coactivator (PGC) from Tox21 10K library - cell viability counter screen (AID 1224840; active = well fitted cell-killing curve with a large enough effect in the repeat runs, not every such curve was filed as active; note: nearly all actives have a fitted effect of over 40% in size)
Summary of the method: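 Counter-screen for cytotoxicity: after 17.5 h compound exposure at 37 C, CellTiter-Fluor reagent added to PGC/ERR cells for 30 min and fluorescence read. Cells were seeded at 2,000 per well 6 h before dosing.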

[7] = qHTS assay to identify small molecule agonists of the hypoxia (HIF-1) signaling pathway (AID 1224846; active = well fitted activation curve with a large enough effect in the signal ratio in the repeat runs, not every such curve was filed as active; the % refers to the signal ratio)
Summary of the method: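 Compounds added to ME-180 cells carrying hypoxia-response-element beta-lactamase reporter (0.5% dialyzed FBS, 5 h preplating), 17 h at 37C; agonist activity detected by CCF4-AM B/G FRET read-out.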

[8] = qHTS assay to identify small molecule agonists of H2AX - cell viability counter screen (AID 1224847; calls by dose curve; note: top concentration of the series differs between compounds; nearly all actives have a fitted effect of over 30% in size)
Summary of the method: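 For this counter screen, overnight-attached CHO-K1 cells received test compounds (15 concentrations, 0.76% DMSO final); 3 hr later at 37C, CellTiter-Glo reagent was added and luminescence recorded after 30 min at room temperature.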

[9] = qHTS RealTime-Glo MT Cell Viability Assay in HepG2 cells - 24 hour (AID 1224867); note: nearly all actives have a fitted effect of over 50% in size
Summary of the method: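 HepG2 cells were seeded at 600 cells/well together with NanoLuc luciferase and a cell-permeant prosubstrate, preincubated 5 h at 37 C/5% CO2, then pin-dosed with compounds in DMSO. Nonlytic luminescence from viable cells was read at each time point.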

[10] = qHTS RealTime-Glo MT Cell Viability Assay in HEK293 cells - 32 hour (AID 1224868); note: nearly all actives have a fitted effect of over 50% in size; note: potency is the fitted concentration of half-maximal effect
Summary of the method: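 HEK293 cells were seeded at 600 cells/well together with NanoLuc luciferase and cell-permeant prosubstrate, preincubated 5 h at 37 C/5% CO2, then given compound in DMSO by pintool. Luminescence from viable-cell prosubstrate reduction was read repeatedly over 40 h.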

[11] = A CellTox Green Cytotoxicity Assay to monitor cytotoxicity in HEK293 cells - 0 hour (AID 1224869); note: nearly all actives have a fitted effect of over 50% in size
Summary of the method: (§1)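 Fluorescence from a DNA-binding dye excluded by viable cells was measured repeatedly in the same HEK293 wells (600 cells/well) during continuous compound exposure at 37 C. Each assay gives one read point: 0, 8, 16, 24, 32 or 40 h.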

[12] = qHTS RealTime-Glo MT Cell Viability Assay in HepG2 cells - 40 hour (AID 1224870); note: nearly all actives have a fitted effect of over 50% in size
Summary of the method: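 HepG2 cells (600/well) mixed with RealTime-Glo MT reagent, settled 5 h at 37 C/5% CO2 before compound addition. Nonlytic NanoLuc luminescence from viable-cell prosubstrate reduction read repeatedly during 40 h treatment at 37 C.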

[13] = A CellTox Green Cytotoxicity Assay to monitor cytotoxicity in HEK293 cells - 40 hour (AID 1224871); note: nearly all actives have a fitted effect of over 45% in size
Summary of the method: as §1

[14] = qHTS assay to identify small molecule agonists of H2AX (AID 1224845; active = well fitted activation curve with a large enough effect in the signal ratio in the repeat runs, not every such curve was filed as active; the % refers to the signal ratio)
Summary of the method: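 Wild-type CHO-K1 cells, plated overnight, exposed 3hr at 37C to 15 concentrations (0.76% DMSO final). Lysed, then HTRF anti-pH2AX (S139) cryptate and anti-H2AX-d2 antibodies, 24 hr room temperature; 665/620 nm emission read.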

[15] = molecular target: Thyrotropin receptor (Homo sapiens) (UniProt P16473); assay: qHTS assay to identify small molecule agonists of the thyroid stimulating hormone receptor (TSHR) signaling pathway (AID 1224843; calls by dose curve; note: nearly all actives have a fitted effect of over 45% in size)
Sequence of Thyrotropin receptor (Homo sapiens) (P16473 whole entry, looked up): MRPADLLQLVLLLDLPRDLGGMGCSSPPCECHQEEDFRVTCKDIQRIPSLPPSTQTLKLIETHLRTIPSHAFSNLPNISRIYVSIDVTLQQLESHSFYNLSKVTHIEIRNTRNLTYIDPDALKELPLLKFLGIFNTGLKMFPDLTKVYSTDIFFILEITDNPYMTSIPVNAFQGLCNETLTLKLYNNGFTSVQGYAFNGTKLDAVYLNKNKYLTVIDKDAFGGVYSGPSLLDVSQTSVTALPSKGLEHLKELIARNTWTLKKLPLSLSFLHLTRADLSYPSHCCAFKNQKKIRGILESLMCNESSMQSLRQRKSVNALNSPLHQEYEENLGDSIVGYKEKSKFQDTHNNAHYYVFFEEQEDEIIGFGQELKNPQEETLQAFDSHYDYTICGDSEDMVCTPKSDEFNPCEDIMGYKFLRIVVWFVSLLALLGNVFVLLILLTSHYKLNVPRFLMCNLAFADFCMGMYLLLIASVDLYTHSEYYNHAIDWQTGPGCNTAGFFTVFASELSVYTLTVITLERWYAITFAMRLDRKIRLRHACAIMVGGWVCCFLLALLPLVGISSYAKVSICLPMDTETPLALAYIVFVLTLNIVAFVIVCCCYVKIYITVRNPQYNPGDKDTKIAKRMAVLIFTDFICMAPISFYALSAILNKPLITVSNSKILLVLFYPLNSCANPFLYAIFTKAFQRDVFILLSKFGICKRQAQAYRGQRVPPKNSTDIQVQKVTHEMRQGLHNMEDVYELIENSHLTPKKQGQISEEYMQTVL
Summary of the method: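 Agonist-mode screen: TSHR HEK293 cells received test chemicals for half an hour at room temperature, then HTRF cAMP detection reagents for one hour prior to fluorescence measurement. Each chemical ran as a 15-concentration series, triplicated.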

[16] = qHTS assay to identify small molecule agonists of the hypoxia (HIF-1) signaling pathway - cell viability counter screen (AID 1224844; calls by dose curve; note: nearly all actives have a fitted effect of over 50% in size)
Summary of the method: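 Cytotoxicity measured by CellTiter-Glo ATP luminescence in the wells also read for beta-lactamase signal. Cells were HRE-bla ME-180 (2,000/well, 0.5% dialyzed FBS), exposed to compounds for 17 h at 37C.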

[17] = qHTS assay to identify small molecule antagonists of the estrogen related receptor signaling pathway with the pleiotropic PPARgamma coactivator (PGC) from Tox21 10K library (AID 1224841; call rule not given here)
Summary of the method: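 Luminescence (One-Glo, 30 min at room temperature) after 18 h compound treatment at 37 C of PGC/ERR reporter cells plated at 2,000 cells/well and settled 6 h beforehand.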

[18] = qHTS assay to identify small molecule agonists of the estrogen related receptor signaling pathway with the pleiotropic PPARgamma coactivator (PGC) from Tox21 10K library (AID 1224842); note: nearly all actives have a fitted effect of over 15% in size
Summary of the method: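 PGC/ERR reporter cell line, 2,000 cells per well, incubated 6 h at 37 C before 23 nL compound in DMSO was added. After 18 h at 37 C, One-Glo luminescence read following 30 min at room temperature.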

[19] = qHTS assay to identify small molecule agonists of the estrogen related receptor (ERR) signaling pathway from Tox21 library (AID 1224849; calls by dose curve; note: nearly all actives have a fitted effect of over 15% in size); settings: ERR reporter cell line, ONE-Glo luciferase, 18 h; at 92.4 µM (top of the series) unless noted
Summary of the method: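 Luminescent agonist read-out (One-Glo, 30-minute room-temperature incubation) following 18-hour compound treatment at 37 C of the ERR cell line, which had been plated 6 hours before dosing.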

[20] = qHTS assay to identify small molecule antagonists of the estrogen related receptor (ERR) signaling pathway from Tox21 library (AID 1224848); note: nearly all actives have a fitted effect of over 50% in size
Summary of the method: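 Quantitative high-throughput format: ERR reporter cells (2,000/well) pre-incubated 6 h, treated 18 h at 37 C with compounds in DMSO alongside positive and negative controls, then read by ONE-Glo luminescence.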

Structure (SMILES) | Potency [1] | Potency [2] | Potency [3] | Potency [4] | Potency [5] | Potency [6] | outcome [7] | Potency [8] | outcome [9] | Potency [10] | Potency [11] | Potency [12] | Potency [13] | Potency [14] | Potency [15] | Potency [16] | Potency [17] | Potency [18] | activity change, positive = activation [19] | Potency [20]
COC(=O)Cc1cccc2ccccc12 | inactive | inactive | inactive | inactive | 34.4 µM (active) | inactive | inactive | inactive | inactive | inactive | inactive | inactive | inactive |  |  |  |  |  |  | 
O=C(O)c1cccc(C(=O)O)c1C(=O)O | inactive | inactive | inactive | inactive | inactive | inactive | inactive |  | inactive | inactive | inactive | inactive | inactive | inactive |  |  |  |  |  | 
O=C(O)c1ccc(O)c(O)c1 | inactive | inactive | inactive | inactive | inactive |  | inactive | inactive |  | inactive | inactive | inactive | inactive |  | inactive | inactive |  |  |  | 
CCOC(OCC)OCC | inactive | inactive | inactive | inactive | inactive | inactive | inactive |  | inactive | inactive | inactive | inactive | inactive | inactive | inactive |  |  |  |  | 
CCCCC(CC)COCCC#N (configuration not stated) | inactive | inactive | inactive | inactive | inactive | inactive | inactive | inactive | inactive | inactive | inactive | inactive | inactive | inactive |  | inactive |  |  |  | 
Oc1ccc(CCNCCCCCCNCCc2ccccc2)cc1O | inactive | inactive | inactive | inactive | inactive |  | inactive | inactive |  | 26.8 µM (active) | inactive |  | inactive |  |  |  | inactive | inactive | -19.4% [at 42.5 µM] | 
CC(C)NC(=O)c1ccccc1N | inactive | inactive | inactive | inactive | inactive | inactive | inactive | inactive |  |  | inactive |  | inactive | inactive | inactive |  |  |  |  | 
O=C1c2ccccc2C(=O)C1c1ccc2ccccc2n1 | 0.111 µM (active) | inactive | inactive | inactive | 6.05 µM (active) | inactive | inactive | inactive | inactive |  |  | inactive |  | inactive | inactive |  |  |  |  | 
O=Cc1ccc([N+](=O)[O-])cc1 | inactive | inactive | inactive | inactive | 61.5 µM (active) |  | inactive | inactive | inactive | inactive | inactive | inactive | inactive | inactive |  | inactive | inactive |  | 51.8% (active) | inactive
